Out of some 310,000 compounds screened, about 14,000 (4.5%) showed an effect of 50% or more. The effect is printed as a negative number. Only a selection was taken, and strong results are over-represented in it overall.
Molecular target: human ether-à-go-go-related gene (hERG) potassium channel (human, UniProt Q12809)
Test: primary screen, population patch clamp on CHO cells stably expressing hERG; higher = less effect of the substance
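Also: peak tail current of the secondary pulse compared with the same well before compound.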

Chain of human ether-à-go-go-related gene (hERG) potassium channel (Q12809 whole entry, looked up): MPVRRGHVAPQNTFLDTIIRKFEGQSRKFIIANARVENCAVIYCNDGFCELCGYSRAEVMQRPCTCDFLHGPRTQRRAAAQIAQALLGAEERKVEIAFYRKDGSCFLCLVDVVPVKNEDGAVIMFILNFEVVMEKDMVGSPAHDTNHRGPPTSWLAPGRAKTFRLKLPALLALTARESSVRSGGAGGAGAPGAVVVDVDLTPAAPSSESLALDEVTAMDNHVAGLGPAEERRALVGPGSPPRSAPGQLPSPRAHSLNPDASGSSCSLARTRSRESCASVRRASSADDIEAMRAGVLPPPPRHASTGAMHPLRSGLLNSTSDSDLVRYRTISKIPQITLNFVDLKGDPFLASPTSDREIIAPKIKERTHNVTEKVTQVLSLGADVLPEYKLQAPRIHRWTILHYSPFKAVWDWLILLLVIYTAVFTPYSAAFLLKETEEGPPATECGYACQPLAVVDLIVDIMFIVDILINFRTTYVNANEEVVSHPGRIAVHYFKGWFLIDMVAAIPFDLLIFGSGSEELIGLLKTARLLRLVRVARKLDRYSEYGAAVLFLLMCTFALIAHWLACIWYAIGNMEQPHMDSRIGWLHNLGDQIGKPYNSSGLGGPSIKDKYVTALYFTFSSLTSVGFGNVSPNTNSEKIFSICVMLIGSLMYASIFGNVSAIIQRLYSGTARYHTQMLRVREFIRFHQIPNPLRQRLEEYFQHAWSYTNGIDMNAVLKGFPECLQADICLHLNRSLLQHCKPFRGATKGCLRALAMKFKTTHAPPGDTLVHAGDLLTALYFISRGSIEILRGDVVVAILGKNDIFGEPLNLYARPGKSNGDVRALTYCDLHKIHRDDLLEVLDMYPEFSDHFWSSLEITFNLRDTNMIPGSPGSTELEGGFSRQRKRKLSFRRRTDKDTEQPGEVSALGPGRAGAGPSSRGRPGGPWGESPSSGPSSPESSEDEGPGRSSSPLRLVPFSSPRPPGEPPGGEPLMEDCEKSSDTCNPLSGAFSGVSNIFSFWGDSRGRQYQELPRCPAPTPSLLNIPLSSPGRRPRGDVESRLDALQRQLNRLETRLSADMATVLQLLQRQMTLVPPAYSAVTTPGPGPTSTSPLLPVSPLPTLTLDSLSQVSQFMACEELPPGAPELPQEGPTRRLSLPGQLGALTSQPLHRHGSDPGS

Compared with `CC(=O)N(C)c1ccc(NC(=S)Nc2cccc3ccccc23)cc1`, `CCN(CC)c1ccc(NC(=O)CN2CCN(CC(=O)Nc3ccccc3OC)CC2)cc1` is lower in “hERG current change (%, negative = inhibition) at 10uM” value: 3.38% for the first, -26.9% for the second.

First: O=C(CSc1nnnn1-c1ccc(O)cc1)Nc1ccc(N2CCOCC2)c(Cl)c1
Second: CC1(c2ccccc2)NC(=O)N(CC(=O)Nc2ccc(N3CCOCC3)cc2N2CCOCC2)C1=O (centres unmarked)
The “hERG current change (%, negative = inhibition) at 10uM” value of the first is lower: -1.58% for the first, 6.74% for the second.

First: CCOc1ccc(CCNC(=O)C2CCCN(c3nn4c(=O)cc(C)nc4s3)C2)cc1 (centres unmarked)
Second: CC(=O)c1c(C)nn(CC(=O)NC2CCCN(Cc3ccc(CC(C)C)cc3)C2)c1C (centres unmarked)
The “hERG current change (%, negative = inhibition) at 10uM” value of the first is higher: -24.2% for the first, -73.4% for the second.

First: COC(c1ccccc1)c1nnc(CCC(=O)NC2C3CC4CC(C3)CC2C4)o1 (centres unmarked)
Second: CSc1ccc(/C=C/C(=O)NC23CC4CC(CC(C4)C2)C3)cc1
The “hERG current change (%, negative = inhibition) at 10uM” value of the first is lower: -3.85% for the first, 14.6% for the second.

Going from `CCCCc1c(C)nc2c(OC)cccc2c1SCC(=O)O` to `COc1ccc(C(=O)OCC(=O)NC(C)CCc2ccccc2)cc1OC` (centres unmarked), the “hERG current change (%, negative = inhibition) at 10uM” value falls from 12.3% to 0.524%.

Going from `O=C(C1CCC1)N1CCN(c2ccc(Cl)cc2)CC1` to `O=C(C1CCC1)N1CCN(c2ccnc3cc(Cl)ccc23)CC1`, the “hERG current change (%, negative = inhibition) at 10uM” value falls from -5.33% to -71.4%.

Compared with `CC1CN(c2ccnc3cc(Cl)ccc23)CC(C)O1` (centres unmarked), `NC(=O)C1CCN(c2ccnc3cc(Cl)ccc23)CC1` is lower in “hERG current change (%, negative = inhibition) at 10uM” value: -39.7% for the first, -51.6% for the second.

First: O=C(Oc1ccnc2cc(Cl)ccc12)N1CCCCCC1
Second: O=C(C1CCCCC1)N1CCN(c2ccnc3cc(Cl)ccc23)CC1
The “hERG current change (%, negative = inhibition) at 10uM” value of the first is higher: -23% for the first, -66.1% for the second.

First: O=C(NNc1ccnc2cc(Cl)ccc12)C1CCCCC1
Second: O=C(C1CC1)N1CCN(c2ccnc3cc(Cl)ccc23)CC1
The “hERG current change (%, negative = inhibition) at 10uM” value of the first is higher: 16.1% for the first, -73.6% for the second.

Compared with `NC(=O)C1CCN(c2cc(Cl)ccc2[N+](=O)[O-])CC1`, `CC1CCCN(C(=O)CSc2nnc3ccccn23)C1` (centres unmarked) is higher in “hERG current change (%, negative = inhibition) at 10uM” value: 3.89% for the first, 4.63% for the second.

Going from `Cc1[nH]c2ccc(C(=O)N3CCN(C)CC3)cc2c1C` to `CCOc1cc(C(=S)N2CCN(C)CC2)ccc1OCC(=O)N1CCCC1`, the “hERG current change (%, negative = inhibition) at 10uM” value falls from 30.8% to 16%.

Going from `COc1ccc(C2CC(c3cccs3)=NN2c2ccc(F)cc2)cc1OC` (centres unmarked) to `COc1ccc(C)cc1NC(=O)CN1CCN(c2ccc(F)cc2)CC1`, the “hERG current change (%, negative = inhibition) at 10uM” value falls from 26.6% to -50.4%.

Compared with `CCN1CCN(CCCNC(=O)c2ccc(NC(=O)C3=CSCCO3)cc2)CC1`, `COc1ccccc1NC(=O)CN1CCN(CC(=O)Nc2ccc(F)cc2)CC1` is lower in “hERG current change (%, negative = inhibition) at 10uM” value: 19.9% for the first, -79.2% for the second.

Compared with `COc1ccccc1NC(=O)c1cc(C(=O)Nc2ccccc2OC)cc([N+](=O)[O-])c1`, `COc1ccccc1NC(=O)c1cc(N)cc(C(=O)Nc2ccccc2OC)c1` is lower in “hERG current change (%, negative = inhibition) at 10uM” value: 21.1% for the first, -50.6% for the second.

Going from `O=C(Nc1ccccc1O)c1ccc(C(=O)c2ccccc2)o1` to `COc1ccccc1NC(=O)c1ccc(C(=O)c2ccccc2)o1`, the “hERG current change (%, negative = inhibition) at 10uM” value falls from 11.2% to -69.4%.

Going from `COc1ccccc1NC(=O)c1ccc(N)cc1` to `COc1ccccc1NC(=O)c1ccc(Br)o1`, the “hERG current change (%, negative = inhibition) at 10uM” value falls from 5.63% to -6.16%.

Compared with `CCOc1ccccc1NC(=O)c1ccccc1-c1nc(-c2ccccc2OC)no1`, `COc1ccccc1NC(=O)c1ccccc1-c1nc(-c2ccccc2OC)no1` is lower in “hERG current change (%, negative = inhibition) at 10uM” value: -35.6% for the first, -57.7% for the second.

Going from `COc1ccccc1-c1noc(-c2ccccc2C(=O)Nc2ccccc2)n1` to `O=C(Nc1ccccc1)c1nccn1Cc1ccc(F)cc1`, the “hERG current change (%, negative = inhibition) at 10uM” value falls from 13.9% to -10.9%.

First: O=C(COc1ccc([N+](=O)[O-])cc1)N(Cc1ccccc1)Cc1ccccc1
Second: COc1ccc([N+](=O)[O-])cc1C(=O)C(=O)c1ccccc1
The “hERG current change (%, negative = inhibition) at 10uM” value of the first is lower: -41.5% for the first, 8.56% for the second.

Compared with `COC(=O)c1c(C)oc2ccc(OC(=O)N3CCOCC3)cc12`, `O=C(CCn1c(=O)oc2ccccc21)NCCN1CCOCC1` is higher in “hERG current change (%, negative = inhibition) at 10uM” value: -8.62% for the first, -2.83% for the second.

Going from `CCC(CC)c1nnc(NC(=O)c2cc(C(=O)OC)cc([N+](=O)[O-])c2)s1` to `COC(=O)c1ccc(OC(=O)CCS(=O)(=O)c2ccc(C)cc2)cc1`, the “hERG current change (%, negative = inhibition) at 10uM” value falls from 7.7% to -16.4%.

Going from `CC(C)Cc1ccc(CN2CCCC(NC(=O)CCn3cnnn3)C2)cc1` (centres unmarked) to `CC(C)Cc1ccc(CN2CCCC(NC(=O)Cn3cnnn3)C2)cc1` (centres unmarked), the “hERG current change (%, negative = inhibition) at 10uM” value rises from -46.2% to -26.5%.

Compared with `Cc1noc(C)c1CCC(=O)NC1CCCN(Cc2ccc(Cl)cc2)C1` (centres unmarked), `Cc1noc(C)c1CCC(=O)NC1CCCN(Cc2ccc(CC(C)C)cc2)C1` (centres unmarked) is lower in “hERG current change (%, negative = inhibition) at 10uM” value: -24% for the first, -66.8% for the second.

Compared with `CC(C)Cc1ccc(CN2CCCC(NC(=O)CCN3CCOCC3)C2)cc1` (centres unmarked), `CC(C)Cc1ccc(CN2CCCC(NC(=O)CCN3CCCCC3=O)C2)cc1` (centres unmarked) is lower in “hERG current change (%, negative = inhibition) at 10uM” value: -37.4% for the first, -45.3% for the second.

First: Cc1ccn(CC(=O)NC2CCCN(Cc3ccc(CC(C)C)cc3)C2)n1 (centres unmarked)
Second: CC(C)Cc1ccc(CN2CCCC(NC(=O)CSc3nncn3C)C2)cc1 (centres unmarked)
The “hERG current change (%, negative = inhibition) at 10uM” value of the first is lower: -55.2% for the first, -23.7% for the second.

Going from `CC(C)C[C@H](NC(=O)c1nc[nH]c1C(=O)NCc1ccc(CNC(=O)OC(C)(C)C)cc1)C(=O)OC(C)(C)C` to `COc1ccc(CC(=O)NNC(=O)CCC(=O)Nc2cc(C)ccc2C)cc1`, the “hERG current change (%, negative = inhibition) at 10uM” value rises from 2.06% to 10.4%.

First: CN(C)Cc1nc2c(c(=O)[nH]1)C1(CCCCC1)Cc1ccccc1-2
Second: CC1CCCN(C(=O)CSc2nnc3n(C4CCCC4)c(=O)c4ccccc4n23)C1 (centres unmarked)
The “hERG current change (%, negative = inhibition) at 10uM” value of the first is higher: -11.7% for the first, -62.7% for the second.

First: C=CCNC(=S)NNC(=O)c1ccc(OCCCC)cc1
Second: CCc1ccc(C(=O)N/N=C(\C)c2ccncc2)s1
The “hERG current change (%, negative = inhibition) at 10uM” value of the first is higher: 10.2% for the first, -11.1% for the second.

Compared with `CCN(CC(=O)NC(C)C)C(=O)[C@@H](NC(=O)c1ccco1)C(C)C`, `CS(=O)(=O)c1cccc(C(=O)NCc2ccccc2)c1` is lower in “hERG current change (%, negative = inhibition) at 10uM” value: 11.5% for the first, -0.394% for the second.

Going from `O=C(CCn1c(=O)oc2ccccc21)NCCCN1CCN(c2ccc(F)cc2)CC1` to `O=C(CCn1c(=O)oc2ccccc21)N1CCN(c2ccc(F)cc2)CC1`, the “hERG current change (%, negative = inhibition) at 10uM” value rises from -66.2% to -58%.

Going from `O=C(CCn1c(=O)oc2ccccc21)N1CCN(c2ccccc2F)CC1` to `O=C(CCCn1c(=O)oc2ccccc21)N1CCN(c2ccc(F)cc2)CC1`, the “hERG current change (%, negative = inhibition) at 10uM” value falls from -23.8% to -63.9%.

Going from `O=C(CN1C(=O)c2ccccc2S1(=O)=O)N1CCN(c2ccc(F)cc2)CC1` to `O=C(CCN1C(=O)c2ccccc2S1(=O)=O)N1CCN(c2ccc(F)cc2)CC1`, the “hERG current change (%, negative = inhibition) at 10uM” value falls from -7.37% to -61.9%.

Compared with `O=C(CCn1c(=O)oc2ccccc21)NCCCN1CCOCC1`, `O=C1CCN(C(=O)CCCn2c(=O)oc3ccccc32)CC1` is higher in “hERG current change (%, negative = inhibition) at 10uM” value: 16.9% for the first, 17% for the second.

First: Cl.O=C(CCN1C(=O)c2ccccc2S1(=O)=O)N1CCN(c2ccccc2)CC1
Second: O=C(CCCn1c(=O)oc2ccccc21)N1CCN(c2ccccn2)CC1
The “hERG current change (%, negative = inhibition) at 10uM” value of the first is higher: 2.96% for the first, -47.6% for the second.

Going from `O=C(CCn1c(=S)oc2ccccc21)N1CCN(c2ccc(F)cc2)CC1` to `COc1ccccc1NC(=O)CN1CCN(c2ccccc2F)CC1`, the “hERG current change (%, negative = inhibition) at 10uM” value rises from -25.3% to -18.4%.

Compared with `COc1ccc(C(=O)OCCN2C(=O)c3ccccc3C2=O)cc1`, `Cc1ccc(S(=O)(=O)NN2C(=O)/C(=C/c3ccc(C(=O)O)cc3)SC2=S)cc1` is higher in “hERG current change (%, negative = inhibition) at 10uM” value: -5.4% for the first, 19.9% for the second.

Compared with `COc1cc(OC)cc(-c2sc3ccc(OC)cc3c2C#CCCO)c1`, `COc1cc(NC(=O)CN2CCN(CC(=O)Nc3ccccc3OC)CC2)cc(OC)c1` is lower in “hERG current change (%, negative = inhibition) at 10uM” value: 10.5% for the first, 0.0651% for the second.

Going from `Cc1[nH]c2ccccc2c1C(=O)NS(=O)(=O)Nc1ccccc1` to `Cc1ccc(Cn2ccnc2C(=O)Nc2ccccc2)cc1`, the “hERG current change (%, negative = inhibition) at 10uM” value falls from 9.15% to 6.59%.

Going from `N#Cc1ccc(Cn2ccnc2C(=O)Nc2ccccc2)cc1` to `Cc1ccc(C2=Nc3cccnc3C(c3ccccc3)=NN2)cc1`, the “hERG current change (%, negative = inhibition) at 10uM” value rises from -87% to 0.802%.

Compared with `Cn1c(SCC(=O)NC2CCCC2)nnc1-c1ccncc1`, `CC1CCCN(C(=O)CSc2nnc(-c3cccnc3)n2C2CCCCC2)C1` (centres unmarked) is lower in “hERG current change (%, negative = inhibition) at 10uM” value: 33.9% for the first, -13.4% for the second.

First: O=C(CSc1nnc2n(C3CCCC3)c(=O)c3ccccc3n12)N1CCCCCC1
Second: O=C(CSc1nnc2n(C3CCCCC3)c(=O)c3ccccc3n12)OC1CCCCC1
The “hERG current change (%, negative = inhibition) at 10uM” value of the first is lower: -51.1% for the first, -4.92% for the second.

Going from `COc1ccccc1Cn1c(=O)c2ccccc2n2c(SCC(=O)N3CCCCC3)nnc12` to `COc1ccccc1NC(=O)CN1CCN(CC(=O)Nc2ccc(C)c(F)c2)CC1`, the “hERG current change (%, negative = inhibition) at 10uM” value falls from 15.2% to -70%.

Compared with `O=C(O)c1nccnc1C(=O)Nc1ccc(Oc2c(Cl)cccc2Cl)nc1`, `COc1ccc(Nc2nc3[nH]c(=O)cc(O)c3s2)cc1` is higher in “hERG current change (%, negative = inhibition) at 10uM” value: -26.1% for the first, 14.2% for the second.

Going from `COc1ccccc1N1CCN(CC(=O)Nc2ccc(C)c(F)c2)CC1` to `COc1ccc(C)cc1NC(=O)CN1CCN(c2ccccc2F)CC1`, the “hERG current change (%, negative = inhibition) at 10uM” value rises from -23.1% to -10.3%.

For `COc1ccc(C)cc1NC(=O)CN1CCN(S(=O)(=O)c2ccc(F)cc2)CC1`, the “hERG current change (%, negative = inhibition) at 10uM” value was 7.19%.

— PMC4336329 (PLoS ONE, 2015)
